Data reported in PubChem BioAssay (NCI).
“And” between values parts separate entries of the source, which are not always exact repeats. Equal entries are not always repeated. The panel holds about 79,000 compounds, 15% with a hit somewhere; the sample as a whole holds those more often. Some structures have more than one record in an assay (separate samples or runs), and their calls can disagree. The source made the active and inactive calls. No stated cut-off is given here; in the data, active means growth inhibition above about 70%; inactive means the rest.

How the values were obtained:
[1] = NCI Yeast Anticancer Drug Screen. Data for the rad50 strain (AID 155);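 further: 0% = growth of vehicle-only cultures of the same strain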; conditions: S. cerevisiae rad50 strain growth inhibition, stronger effect = higher value
Procedure, shortened: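 Compounds were tested on a yeast strain with an engineered DNA damage repair alteration; the reported value is growth inhibition normalised to vehicle treatment.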

[2] = NCI Yeast Anticancer Drug Screen. Data for the mec2-1 strain (AID 157); conditions: S. cerevisiae mec2-1 strain, stronger effect = higher value
Procedure, shortened: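 Compounds were applied to mec2-1 yeast cells. Their growth was then compared with that of vehicle-treated cultures to give growth inhibition.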

[3] = NCI Yeast Anticancer Drug Screen. Data for the sgs1 mgt1 strain (AID 161);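 further: 0% = growth of cultures given vehicle only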; conditions: S. cerevisiae sgs1 mgt1 strain, stronger effect = higher value
Procedure, shortened: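 Percent growth inhibition was derived by comparing compound-exposed mutant yeast with vehicle-exposed cultures. The strain carries alterations in DNA damage repair.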

[4] = NCI Yeast Anticancer Drug Screen. Data for the cln2 rad14 strain (AID 165);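 further: 0% = growth equal to vehicle treated cultures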; conditions: S. cerevisiae cln2 rad14 strain, stronger effect = higher value
Procedure, shortened: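 Strain: cln2 rad14 yeast, altered in cell cycle control and DNA damage repair. Read-out: growth inhibition vs vehicle.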

[5] = NCI Yeast Anticancer Drug Screen. Data for the bub3 strain (AID 167); conditions: S. cerevisiae bub3 mutant strain, stronger effect = higher value
Procedure, shortened: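 Growth of a checkpoint-deficient yeast mutant is measured after compound exposure. Values represent inhibition relative to vehicle.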

[6] = NCI Yeast Anticancer Drug Screen. Data for the mlh1 rad18 strain (AID 175); conditions: S. cerevisiae mlh1 rad18 strain growth inhibition, stronger effect = higher value
Procedure, shortened: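 A repair-deficient yeast strain is exposed to test compound, and growth is scored relative to vehicle-treated controls.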

[7] = at 5.0 µM (retest, dose inferred, filed as 0.5)
[8] = at 50.0 µM (retest, dose inferred, filed as 5.0)

Row | Structure (SMILES) | growth inhibition [1, 7] | growth inhibition [1, 8] | growth inhibition ([1]; at 50.0 µM) | growth inhibition [2, 7] | growth inhibition [2, 8] | growth inhibition ([2]; at 50.0 µM) | growth inhibition [3, 7] | growth inhibition [3, 8] | growth inhibition ([3]; at 50.0 µM) | growth inhibition [4, 7] | growth inhibition [4, 8] | growth inhibition ([4]; at 50.0 µM) | growth inhibition [5, 7] | growth inhibition [5, 8] | growth inhibition ([5]; at 50.0 µM) | growth inhibition [6, 7] | growth inhibition [6, 8] | growth inhibition ([6]; at 50.0 µM)
1 | CCC1CCCC(=O)C1 (stereo not given) | 2% (inactive) | 2% (inactive) | 89.2% (active) | -1% (inactive) | -5% (inactive) | 53.6% (inactive) | 0% (inactive) | -1% (inactive) | 14.1% (inactive) | 3% (inactive) | 1% (inactive) | 36.2% (inactive) | 2% (inactive) | 2% (inactive) | 99.4% (active) | -2% (inactive) | 0% (inactive) | 91.8% (active)
2 | CCCCCC[C@H](C/C=C\CCCCCCCC(=O)OC)OC(C)=O | -6% (inactive) | 27% (inactive) | -0.2% (inactive) and -4.1% (inactive) | -4% (inactive) | 69% (inactive) | 2.25% (inactive) and -0.75% (inactive) | -6% (inactive) | 42% (inactive) | 29.2% (inactive) and -40.8% (inactive) | -1% (inactive) | -4% (inactive) | 73.5% (active) and 54.6% (inactive) | -6% (inactive) | 92% (active) | 3.65% (inactive) and -26.2% (inactive) | -3% (inactive) | 21% (inactive) | 9.45% (inactive) and -22.9% (inactive)
3 | COC(=O)[C@]1(C)CCC[C@]2(C)c3cc(C(C)=O)c(C(C)C)cc3CC[C@@H]12 | -1% (inactive) | -11% (inactive) | 92.5% (active) and -4.55% (inactive) | 7% (inactive) | 10% (inactive) | 95.5% (active) and -11.9% (inactive) | -4% (inactive) | -27% (inactive) | 93.5% (active) and -5.45% (inactive) | -1% (inactive) | -2% (inactive) | 99.5% (active) and -40.8% (inactive) | 1% (inactive) | 0% (inactive) | 98.5% (active) and -5.05% (inactive) | -2% (inactive) | 8% (inactive) | 97% (active) and -12.2% (inactive)
4 | c1ccc(-c2[nH]c3ccccc3c2-c2ccccn2)cc1 | 3% (inactive) | 8% (inactive) | 91.8% (active) | -2% (inactive) | -2% (inactive) | 99.3% (active) | 4% (inactive) | 23% (inactive) | 95.6% (active) | 4% (inactive) | 8% (inactive) | 99.1% (active) | 0% (inactive) | 2% (inactive) | 98.7% (active) | 5% (inactive) | 13% (inactive) | 98.8% (active)
5 | Nc1nc(Cl)cc(NCCCCCCCCCCNc2cc(Cl)nc(N)n2)n1 | -4% (inactive) | 96% (active) | 28.9% (inactive) | 3% (inactive) | 100% (active) | 19.1% (inactive) | -1% (inactive) | 100% (active) | 0.05% (inactive) | 10% (inactive) | 99% (active) | 52.1% (inactive) | -7% (inactive) | 99% (active) | 18.8% (inactive) | 14% (inactive) | 99% (active) | 33% (inactive)
6 | CCCCCCN(CCCCCC)C(=O)C1=C(C)NC(C)=C(C(=O)N(CCCCCC)CCCCCC)C1 | 1% (inactive) | 15% (inactive) | 56.4% (inactive) | -16% (inactive) | -3% (inactive) | 4.4% (inactive) | -8% (inactive) | -1% (inactive) | 85.2% (active) | 33% (inactive) | 14% (inactive) | 0.5% (inactive) | -5% (inactive) | 17% (inactive) | 34.9% (inactive) | -1% (inactive) | -13% (inactive) | 59% (inactive)
7 | COc1ccc2cc(C(C)=O)c3ccccc3c2c1 | 11% (inactive) | 93% (active) | 94.2% (active) | -34% (inactive) | 95% (active) | 86.5% (active) | 1% (inactive) | 88% (active) | 96.2% (active) | -2% (inactive) | 77% (active) | -8.2% (inactive) | -68% (inactive) | 94% (active) | 2.7% (inactive) | 2% (inactive) | 95% (active) | 97% (active)
8 | O=C(NO)c1cccnc1 | 2% (inactive) | 3% (inactive) | 66.3% (inactive) | 2% (inactive) | -1% (inactive) | 16.1% (inactive) | -4% (inactive) | -3% (inactive) | 29.1% (inactive) | 1% (inactive) | 0% (inactive) | 14.8% (inactive) | 4% (inactive) | -2% (inactive) | 11.8% (inactive) | 3% (inactive) | 5% (inactive) | 16.4% (inactive)
9 | CCC(=O)OCOc1ccc(/C=C2\CCC(CN(C)C)C2=O)cc1 (stereo not given) | 30% (inactive) | 53% (inactive) | 93.3% (active) | 23% (inactive) | 66% (inactive) | 92.6% (active) | 40% (inactive) | 88% (active) | 92.5% (active) | 29% (inactive) | 34% (inactive) | 90.9% (active) | 36% (inactive) | 98% (active) | 84.5% (active) | 33% (inactive) | 66% (inactive) | 90.8% (active)
10 | O=C1C=CC(=O)c2c1ccc1c3ccccc3n(Cc3ccccc3)c21 | 27% (inactive) | 84% (active) | 73% (active) | 38% (inactive) | 90% (active) | 71.2% (active) | 41% (inactive) | 90% (active) | 59% (inactive) | 19% (inactive) | 49% (inactive) | 38% (inactive) | 52% (inactive) | 92% (active) | 76% (active) | 47% (inactive) | 90% (active) | 25.1% (inactive)
11 | CN(C)c1ccc(/C=C/c2cc[n+](C)c3ccccc23)cc1 | -3% (inactive) and -12% (inactive) | 81% (active) and 53% (inactive) | 95.3% (active) and 71.3% (active) | 0% (inactive) and -25% (inactive) | 93% (active) and 83% (active) | 97.9% (active) and 86.2% (active) | 3% (inactive) and -10% (inactive) | 92% (active) and 88% (active) | 93.7% (active) and 83.4% (active) | -2% (inactive) and -5% (inactive) | 89% (active) and 57% (inactive) | 96.6% (active) and 66.7% (inactive) | -3% (inactive) and -17% (inactive) | 85% (active) and 83% (active) | 97.5% (active) and 82.8% (active) | -8% (inactive) and -21% (inactive) | 93% (active) and 80% (active) | 97.7% (active)
12 | CN(C)C(=S)SC(=S)N(C)C | 97% (active) and 96% (active) | 99% (active) and 98% (active) | 97.3% (active) and 99% (active) | 98% (active) and 94% (active) | 99% (active) | 98.8% (active) and 98.5% (active) | 97% (active) and 94% (active) | 99% (active) | 99.2% (active) | 97% (active) and 50% (inactive) | 97% (active) | 87% (active) and 97.2% (active) | 99% (active) and 88% (active) | 99% (active) and 98% (active) | 98.5% (active) and 99.2% (active) | 99% (active) and 96% (active) | 99% (active) | 98% (active) and 98.8% (active)
13 | C=CCCC(=O)O | 6% (inactive) | 7% (inactive) | 1.25% (inactive) and 2.45% (inactive) | 7% (inactive) | 2% (inactive) | -2.15% (inactive) and -0.6% (inactive) | 5% (inactive) | 3% (inactive) | -11.3% (inactive) and 4.3% (inactive) | 4% (inactive) | 4% (inactive) | 54.4% (inactive) and 5.75% (inactive) | 4% (inactive) | 1% (inactive) | 64.5% (inactive) and 9.55% (inactive) | 0% (inactive) | 2% (inactive) | -40.5% (inactive) and 0.95% (inactive)
14 | NC(=O)N/N=C/c1ccc([N+](=O)[O-])o1 | 2% (inactive) | 73% (active) | 32% (inactive) and 46.6% (inactive) | 2% (inactive) | 26% (inactive) | 13.8% (inactive) and 8.3% (inactive) | 4% (inactive) | 34% (inactive) | 56.4% (inactive) and 48% (inactive) | 0% (inactive) | 16% (inactive) | 10.1% (inactive) and 26.1% (inactive) | -3% (inactive) | 22% (inactive) | 10.6% (inactive) and 51.8% (inactive) | 5% (inactive) | 50% (inactive) | 47.3% (inactive) and 71.3% (active)
15 | CC(=O)Oc1ccc2c(c1)Oc1cc(OC(C)=O)ccc1C21OC(=O)c2ccccc21 | 5% (inactive) | 5% (inactive) | 16.8% (inactive) and 98.2% (active) | -3% (inactive) | 53% (inactive) | 19.5% (inactive) and 99.5% (active) | 3% (inactive) | 36% (inactive) | 30.9% (inactive) and 96.8% (active) | 3% (inactive) | 54% (inactive) | 14.2% (inactive) and -25.1% (inactive) | -1% (inactive) | 27% (inactive) | 18.6% (inactive) and 99.5% (active) | 14% (inactive) | 24% (inactive) | 24.8% (inactive) and 98.7% (active)
